Screening results deposited in PubChem BioAssay by National Center for Advancing Translational Sciences (NCATS).
Pf growth 96h: Primary qHTS for delayed death inhibitors of the malarial parasite plastid, 96 hour incubation. P. falciparum luciferase reporter growth, 96 h. Potency, µM (titrated, usually from 28.7 µM), usual class: inhibitors. actives 6.9% (n = 320,000)
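Erythrocytes infected with luciferase-expressing P. falciparum were dispensed at 2% hematocrit and 0.05% parasitemia (final), then incubated with compounds 96 hours at 37 C in 5% CO2. Luminescence after detection reagent addition reported growth.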
Cycloheximide cs: Cycloheximide Counterscreen for Small Molecule Inhibitors of Shiga Toxin; max response, %; cell reporter, cycloheximide protein synthesis inhibition counterscreen; AID 2314, 2010; actives 12% (n = 300,000); in the data active means max response mostly above about 13%, no sharp cut-off; inactive means mostly below about 14%; further: read at 38.3 µM for the half of the compounds with a filed dose
SARS PLpro yeast: qHTS of Yeast-based Assay for SARS-CoV PLP | S. cerevisiae expressing SARS-CoV PLpro, growth rescue | Potency, µM (doses to about 32.9 µM), actives largely listed as activators | actives 0.19% (n = 330,000) | AID 485353, 2010; calls by dose curve; further: nearly all actives have a fitted effect of over 55% in size
Shiga toxin inh: A qHTS for Small Molecule Inhibitors of Shiga Toxin; AID 2315, 2010; Vero cells, Shiga toxin protein synthesis inhibition reporter; actives 9.2% (n = 290,000); inhibition, % at 38.7 µM; in the data active means inhibition mostly above about 28%, no sharp cut-off; inactive means mostly below about 43%
Pf growth 48h: Primary qHTS for delayed death inhibitors of the malarial parasite plastid, 48 hour incubation; actives 5.9% (n = 310,000); Potency, µM (highest dose often 28.7 µM), hits mostly inhibitors; P. falciparum luciferase growth in erythrocytes, 48 h
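Firefly luciferase activity from engineered P. falciparum reports growth; inhibitors lower the luminescent signal. Cultures contained 2% hematocrit erythrocytes at 0.1% final parasitemia.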
NS1 inh: qHTS Assay for Inhibitors of Influenza NS1 Protein Function; Potency, µM (top dose mostly 46.1 µM); AID 2326, 2010; actives 0.4% (n = 270,000); calls by dose curve; further: actives are rising curves; nearly all actives have a fitted effect of over 50% in size
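Growth recovery, yeast-based: influenza A NS1 expressed in S. cerevisiae causes slow growth, and suppressors are detected by OD600. The parent strain without NS1 is used as positive control.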
Numbers stand for hits; . = inactive; ? = inconclusive; / = not tested or not shown. Only some compounds are listed: those with a hit (about 21% of all), similar ones and a draw of the others. Unless noted, the call rests on the fitted dose curve; in most records, active means well fitted inhibition curve with a large enough effect; inconclusive means small, poorly fitted or top-dose-only effect, or another doubt; inactive means no such curve, though single readings can be large or run the other way.

SMILES	Pf growth 96h	Cycloheximide cs	SARS PLpro yeast	Shiga toxin inh	Pf growth 48h	NS1 inh
CCCCNC(=O)c1ccc2c(c1)C(=O)N(Cc1ccncc1)C2=O	.	.	.	.	.	.
Cn1cnnc1SCc1ccc(-c2ccc(Br)cc2)o1	.	.	.	.	.	.
Cc1ccc([N+](=O)[O-])cc1NC(=O)c1ccc(C(C)(C)C)cc1	?	.	.	.	?	.
COc1ccccc1Nc1nc(NCCC(C)C)nc(N)c1[N+](=O)[O-]	?	.	.	.	3.7µM	.
CC(OC(=O)c1ccc(Cl)cc1)C(=O)NCC1CCCCC1 (stereo not given)	.	/	.	/	.	/
CC(C)C(=O)N1CCc2cc(-c3csc(N)n3)ccc21	.	21.6	?	.	10.4µM	.
COc1ccc2cc(C(=O)C3CCCN(C(=O)c4cncs4)C3)ccc2c1 (stereo not given)	.	.	.	.	.	.
CC(C)(C)NC(=O)COC(=O)c1ccc(S(=O)(=O)N2CCCC2)cc1	.	.	.	.	.	.
CC(C)(C)c1ccc(NC(=S)NCc2cccs2)cc1	?	23	.	.	/	.
O=C(NCCS(=O)(=O)NC1CCCCC1)c1ccc2c(c1)OCO2	.	/	.	/	.	/
CCc1cccc(NC(=O)C2CCCN2C(=O)Nc2ccc(C)cc2)c1 (stereo not given)	.	.	.	.	.	.
Cc1cccc(OCC(=O)Nc2nnc(-c3ccco3)s2)c1	5.2µM	.	.	.	.	.
S=C(NCCNCc1ccccc1)NC1CCCCC1	4.7µM	.	.	.	?	/
CC1(C)CC(=O)C2=C(C1)N(Cc1ccccc1)C(=O)C2(NC(=O)C(C)(C)C)C(F)(F)F (stereo not given)	?	.	.	.	.	.
Cc1ccc(S(=O)(=O)n2nccc2-c2c(-c3ccccc3)noc2C)cc1	?	.	.	.	5.86µM	.
O=C(CN1C(=O)c2cccnc2Oc2ccc(Cl)cc21)N1CCCCCC1	.	.	.	.	?	.
CCOc1ccc(CCNC(=O)C2CCN(c3nn4c(=O)cc(C)nc4s3)CC2)cc1	.	.	.	.	10µM	.
Cc1cc(C(=O)NC2CC(C)(C)Cc3c2cnn3-c2ccccc2)n(C)n1 (stereo not given)	?	.	.	.	.	.
COc1ccccc1C(=O)COC(=O)CCNS(=O)(=O)c1ccc(C)c(C)c1	.	/	.	/	.	/
CCSc1nc2ccccc2n1C(=O)/C=C/c1ccc(OC)c(OC)c1	.	13	.	.	.	.
Cn1nnnc1Sc1ncnc2scc(-c3cc4ccccc4o3)c12	?	/	.	/	4.1µM	/
Clc1ccccc1C(c1ccccc1)(c1ccccc1)n1ccnc1	1.4µM	.	.	.	0.64µM	.
O=C(N/N=C/c1ccccn1)c1sc2ccccc2c1Cl	?	43.8	.	89.5	?	.
CCc1ccccc1Nc1nc(N)nc(COC(=O)CCNS(=O)(=O)c2ccccc2)n1	?	/	.	/	12µM	/
CCC(=O)n1nc(-c2ccc(Cl)cc2)nc1SC	.	32	.	68	.	.
SMILES	Pf growth 96h	Cycloheximide cs	SARS PLpro yeast	Shiga toxin inh	Pf growth 48h	NS1 inh
CC(C)NC(=O)N(C)C[C@H]1Oc2ccc(NS(=O)(=O)c3ccccc3)cc2C(=O)N([C@H](C)CO)C[C@@H]1C	/	/	.	/	/	/
O=[N+]([O-])c1ccc(N=Nc2c(Cl)cc(O)cc2Cl)cc1	?	28.6	.	111.2	?	.
Cc1ccc(NC(=O)CCC(=O)Nc2nnc(C3CCCCC3)s2)cc1	.	.	.	.	.	.
COc1ccc(N2CCN(C(c3cccs3)C(C)NS(C)(=O)=O)CC2)cc1 (stereo not given)	.	.	.	.	.	/
CCOC(=O)Cn1c(CN(Cc2ccccc2)Cc2ccccc2)nc2c1c(=O)n(C)c(=O)n2C	?	.	.	.	5.9µM	/
Cc1ccccc1N=C1SCCN1C(=O)CN1C(=O)NC2(CCCC2)C1=O	.	/	.	/	?	/
Cc1cc(/C=C2\C(=O)NC(=O)N(c3ccc(Cl)cc3)C2=O)c(C)n1C	.	.	.	.	.	.
Cc1nc(NC(=O)CN2CCOCC2)sc1-c1ccccc1	.	26.4	.	.	.	.
O=C(NCCC(=O)N(CCc1ccccc1)Cc1ccccc1)c1ccc(Br)cc1	13.1µM	/	/	/	?	/
CCOC(=O)c1sc2c(c1C)C(c1cccs1)C1=C(CCCC1=O)N2 (stereo not given)	12µM	.	.	.	?	.
Cc1ccc(SCCCCN2CCOCC2)cc1	.	6.9	.	.	.	.
CC1(C)CC(=O)C(C=Nc2ccc3[nH]ncc3c2)=C(O)C1	10µM	37	.	33	.	.
CN1CCN(S(=O)(=O)c2cccc(C(=O)Nc3cc(C(F)(F)F)ccc3N3CCCC3)c2)CC1	?	/	.	/	.	/
CC(=O)N1c2ccccc2C(=O)C1N(C)c1ccc(C)cc1 (stereo not given)	.	33	.	45	.	.
COc1ccccc1NS(=O)(=O)c1cc(NC(=O)c2cccs2)ccc1N1CCCCC1	3.7µM	.	.	.	?	?
O=C(Nc1sc2c(c1C(=O)O)CCCC2)c1cccc(Cl)c1	.	50.5	.	98.0	.	.
CCN(CC)CCNC(=O)/C(=C/c1cn(C)c2ccccc12)NC(=O)c1ccc(OC)c(OC)c1	.	.	.	.	.	.
CN(C)c1cc[n+](CC(=O)Nc2ccc(Cl)c([N+](=O)[O-])c2)cc1	.	.	.	/	1.17µM	.
CN(CCc1ccccc1)C1CCCN(S(=O)(=O)c2cccc(F)c2)C1 (stereo not given)	?	.	.	.	?	.
OCC1(CCCc2ccccc2)CCN(Cc2ccc(F)cc2)CC1	.	.	.	.	.	.
CC(C)(C)c1csc(NC(=O)c2c(F)c(F)c(F)c(F)c2F)n1	.	.	.	.	.	.
CCN(CC)C(=O)c1[nH]cnc1C(=O)NCC(=O)OCc1ccccc1	.	.	.	.	.	.
Cc1ccc(N(CC(=O)NCCSc2ccccn2)S(C)(=O)=O)cc1	.	.	.	.	.	.
